Data taken from PubChem BioAssay AID2099 (Broad Institute, 2009).
Among all 330,000 compounds or so, about 230 (0.07%) were called active. This is one part of a sample in which actives are shown more often than they occur.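 How the source made its calls: active means more than half of a compound's replicate wells show inhibition beyond 50%, single wells judged on their own value; inconclusive means some, but no more than half, of replicates pass 50% inhibition; inactive means no replicate passes 50% inhibition.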

Target: Lysine-specific demethylase 4C (Homo sapiens) (UniProt Q9H3R0)
Experiment: inhibitors of GASC-1 histone demethylase, primary screen, biochemical, fluorescence, DELFIA europium (AID 2099);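 further: signal counts dimethyl H3K9 product captured on neutravidin plate; 0% = median of DMSO wells and 100% = 0.3 times that DMSO median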
Settings: GST-JMJD2C(1-420) H3K9me3 demethylation, at 2.35 µM, hits give high values

Chain of Lysine-specific demethylase 4C (Homo sapiens) (Q9H3R0 1-420 limits assumed): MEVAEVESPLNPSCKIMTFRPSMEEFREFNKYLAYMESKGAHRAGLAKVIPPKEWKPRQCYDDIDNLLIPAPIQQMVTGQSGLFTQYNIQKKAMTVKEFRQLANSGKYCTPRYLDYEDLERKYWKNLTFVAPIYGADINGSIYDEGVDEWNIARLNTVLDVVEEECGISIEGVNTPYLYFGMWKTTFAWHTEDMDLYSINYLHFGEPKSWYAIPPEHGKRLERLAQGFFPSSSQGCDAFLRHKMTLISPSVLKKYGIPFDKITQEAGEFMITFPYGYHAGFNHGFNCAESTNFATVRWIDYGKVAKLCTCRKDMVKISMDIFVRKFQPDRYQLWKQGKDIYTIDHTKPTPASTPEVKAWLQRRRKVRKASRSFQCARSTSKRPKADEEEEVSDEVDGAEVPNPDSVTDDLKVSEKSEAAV

inhibition, inactive:
CCN1N=C(c2ccccc2)CCC1=O 2.88%
O=C(NCc1ccc(F)cc1)C(c1ccccc1)N(C(=O)c1csnn1)C1CC1 (stereo unspecified) -35.4%
Cc1[nH]c(C)c(S(=O)(=O)N2CCN(c3cccc(C(F)(F)F)c3)CC2)c1C(=O)N1CCCCC1 30%
CCOC(=O)c1ccc(NC(=S)N2CCN(c3ccccn3)CC2)cc1 21.6%
COc1cc2nc(CN(C)Cc3ccc(F)cc3)[nH]c(=O)c2cc1OC -7.12%
CC1CC(C)(C)CC2(C1)NC(=O)N(CC(=O)Nc1nccs1)C2=O (stereo unspecified) 12%
CCC(=O)N1c2ccc(S(=O)(=O)NCc3ccco3)cc2CC1C (stereo unspecified) 15.7%
OC(COc1ccc(CN2CCSCC2)cc1)CN1CCCCC1 (stereo unspecified) 6.13%
CC(C)Cn1c(N2CCN(C(=O)/C=C/c3ccccc3)CC2)nc2ccccc21 12%
CCC(CO)Oc1cc(NC(=O)c2cccc(F)c2)c2ncn(C(C)C)c2c1 (stereo unspecified) -5.85%
Cc1noc(NS(=O)(=O)c2ccc(N3CC(O)=C(c4ccccc4)C3=N)cc2)c1C -10.1%
CCc1nc2cccnc2n1-c1ccc(C(=O)O)cc1 3.28%
O=C(c1ccc(S(=O)(=O)N2CCCC2)cc1)N1CCN(c2ccccc2F)CC1 5.37%
CCC(c1nnc(SCC(=O)NNC(=O)c2ccccc2)n1Cc1ccccc1)N(C)C (stereo unspecified) 24.1%
CCc1ccc[n+](-c2nc([O-])sc2C=O)c1 22.8%
O=[N+]([O-])c1ncc(Br)cc1Nc1ccccc1 -32.6%
CCOC(=O)c1sc(-c2cccc([N+](=O)[O-])c2)cc1N 0.615%
O=C(CSc1nc(=O)n2ccccc2n1)Nc1ccc2c(c1)OCCO2 -1.16%
COc1ccc(-c2nc3n(c(=O)c2C#N)CCS3)c(OC)c1 -2.02%
CCCC(=O)N1CCC(CCC(=O)NC2CC2)CC1 33.1%
CCOc1cnc(-c2c(-c3ccccc3Cl)noc2C)o1 0.379%
Cc1nc2nc(SCC(=O)Nc3cccc(F)c3)[nH]c2cc1Br 6.95%
CN(/C(=N/S(=O)(=O)c1cccs1)c1ccccc1)c1ccc(O)cc1 -2.26%
CC1CCCCC1NC(=O)Cn1cnc2c1c(=O)n(C)c(=O)n2C (stereo unspecified) 6.58%
NC(=O)c1ccc(N2CCOCC2)nc1 -3.7%
CCC(CO)Oc1cc(NCc2ccccc2)c2ncn(C3CCCC3)c2c1 (stereo unspecified) -1.07%
COc1cccc(NCCC(=O)c2cccc([N+](=O)[O-])c2)c1 4.3%
CCOc1ccc(C(C)=O)cc1COC(=O)c1cnc(Cl)c(Cl)c1 -8.14%
CN(C(=O)CSc1cccc[n+]1[O-])C1CCCCC1 -11.4%
Cc1nn(C)c(Cl)c1CN1CCC(Oc2ccc(C(=O)N3CCCC3)cc2)CC1 36.3%
CCC(C(=O)NCCC(C)C)N(Cc1ccccc1Cl)C(=O)c1snc(C(N)=O)c1N (stereo unspecified) -1.98%
C=CCSc1nc(Cc2ccc(Cl)cc2)nc2ccccc12 -13.3%
Cc1nnc(SC(C(=O)c2ccccc2)c2ccccc2)[nH]c1=O (stereo unspecified) -3.86%
COc1cc2c(cc1OC)CC1(CCCCC1)N=C2 2.64%
CC(C)C[C@H](NC(=O)C1CCC(CNC(=O)[C@@H]2CCCN2C(=O)OC(C)(C)C)CC1)C(=O)O (stereo partly specified) 0.085%
O=C(N1CCCCC1)N1CCN(C(=O)N2CCCCC2)CC1 -0.997%
O=C1Nc2cc(Cl)c(Cl)cc2N(O)N1c1ccccc1Cl -2.09%
CCOC(=O)C1=C(COC(=O)[C@H](C)NS(=O)(=O)c2ccccc2F)NC(=O)NC1C (stereo partly specified) 0.99%
O=C(NCc1ccccc1Cl)NC(=O)c1csc([N+](=O)[O-])c1 -1.75%
COc1ccc(CC(NC(C)=O)C(=O)N2CCN(C(=O)Nc3cccc(Cl)c3)CC2)cc1OC (stereo unspecified) 3.8%
CCOc1ccc(N(C)Cc2cc(=O)oc3ccc(OC)cc23)cc1 -5.29%
COc1ccc(-c2noc(CCCC(=O)NC3CCCC3)n2)cc1OC 0.509%
CCc1c(C)nc2c(OC)cccc2c1Cl 8.11%
Cc1ccc(CSc2nc3[nH]ncc3c(=O)[nH]2)cc1 -14.5%
CN(C)/C=N/c1cc(=O)n(C)c(=O)n1CC1CC1 -0.734%
N#Cc1c(/N=C/N2CCCC2)oc(-c2ccccc2)c1-c1ccccc1 -7.68%
CC1=C(C(=O)N(C)C)C(c2ccccc2OC(F)F)NC(=O)N1 (stereo unspecified) 6.88%
C[C@H](C(=O)CC(=O)OC(C)(C)C)[C@H](O)c1ccc(C(F)(F)F)cc1 1.41%
CC(=O)Nc1ccc(NC(=O)CCN2C(=O)C3CC=CCC3C2=O)cc1 (stereo unspecified) 3.08%
O=C(NCN1CCN(CCO)CC1)c1cnccn1 -26.1%
Cn1ccnc1-c1nnn(-c2ccc(F)cc2)n1 1.58%
CN1CCN(CC#CCC2(O)c3ccccc3-c3ccccc32)CC1 -1.35%
O=C(CSCc1c(Cl)cccc1Cl)NN1C(=O)c2ccccc2C1=O -14.7%
COc1ccc(NS(=O)(=O)c2ccc(N3CCN(CCO)CC3)c([N+](=O)[O-])c2)cc1 1.9%
CC(C)N(Cc1nnc(-c2ccc(Cl)cc2)o1)C(=O)C1=COCCO1 0.031%
CCc1ccc(-c2nnn(Cc3nc4ccccc4s3)n2)cc1 51.2%
Cc1ccc(-n2c(CNc3ccc(F)cc3)nnc2SCC(=O)N2CCOCC2)cc1 0.71%
CCC(C(=O)Nc1ccc(C(C)C)cc1)c1ccccc1 (stereo unspecified) -16%
CCc1ccc(N2CC(C(=O)N3CCCCCC3)CC2=O)cc1 (stereo unspecified) 1.98%
COc1cc(NC(=O)c2ccccc2)c(OC)cc1NC(=O)Cc1ccccc1 0.759%
Cc1ccccc1-c1cc(C(=O)NCC2CC2)n(CC2CC(c3cccnc3)=NO2)n1 (stereo unspecified) -1.99%
Cc1ccc(C2=NN(C)c3nc4ccccc4n3C2)cc1 4.06%
CCCCn1c(N)c(N(CC(C)C)C(=O)c2cccc(S(=O)(=O)N3CCN(C(C)=O)CC3)c2)c(=O)[nH]c1=O -1.72%
C/C=C/C(=O)Nc1nnc(C(C)C)s1 -0.768%
COC(C[C@@H](O)[C@H](C)[C@H](O)COCc1ccccc1)OC 13.4%
O=C(COC(=O)c1ccccc1NC(=O)c1ccco1)Nc1ccc2c(c1)OC(F)(F)O2 -7.33%
COc1ccc(C)cc1S(=O)(=O)Nc1cc2c3c(c1)CCC(=O)N3CCC2 -0.171%
CN(CC1CCCO1)S(=O)(=O)c1ccc(C(=O)Nc2ccc([N+](=O)[O-])cc2)cc1 (stereo unspecified) -19.5%
CC(=O)Nc1ccc(Nc2ncnc3c2nnn3Cc2ccccc2Cl)cc1 1.4%
COc1ccccc1OCC(=O)Nc1c2c(nn1-c1ccc(F)cc1)CS(=O)(=O)C2 -10.7%
CC(C)C[C@@H](N)c1nnc(SCC(=O)c2ccc(Cl)cc2)o1 -0.106%
COc1cccc(-c2nnc(N(C)C(=O)c3ccno3)s2)c1 -39.9%
O=C(N=C1SC2CS(=O)(=O)CC2N1c1ccccc1)c1ccccc1 (stereo unspecified) 1.92%
COc1ccccc1CCC(=O)NNC(=O)c1ccncc1 -2.82%
CCCCn1c(N)c(N(CCOC)C(=O)c2cccc(S(=O)(=O)N(C)c3ccccc3)c2)c(=O)[nH]c1=O -2.28%
C/C(=N\NC(=O)COc1ccc(C)cc1[N+](=O)[O-])c1ccc2c(c1)OCCO2 9.39%
CCOc1cc(CN2CCCC(CO)(Cc3ccc(F)cc3F)C2)ccc1OC (stereo unspecified) -2.58%
CCOc1ncccc1C(=O)OCC(=O)Nc1cccc(S(=O)(=O)N2CCCCCC2)c1 3.84%
CCCC(=O)N1CCN(c2nnc(-c3ccc(C)cc3)c3ccccc23)CC1 -13.5%
CCN(C(=O)CSc1ncnc2sccc12)c1c(N)n(Cc2ccccc2)c(=O)[nH]c1=O -1.94%
CCCCc1ccc(S(N)(=O)=O)cc1 1.85%
C=CCn1cc(Cl)cc(C(=O)Nc2ccccc2)c1=O 3.59%
Cc1cc(C)n(CCNC(=O)CC2C(=O)NCCN2Cc2ccc(C)o2)n1 (stereo unspecified) -19.8%
O=c1c2sccc2nc(SCc2cc(=O)n3ccccc3n2)n1-c1ccc(Br)cc1 -3.21%
O=C(COc1ccc(Cl)cc1Cl)NCCCNC(=O)c1cnccn1 -5.15%
COc1ccccc1NC1=NC(c2ccc(Cl)cc2)N=C(N)N1 (stereo unspecified) 0.933%
CCOC(=O)C(=Cc1ccccc1OC)C(=O)OCC -1.48%
O=C(N/C(=C\c1ccc([N+](=O)[O-])cc1)C(=O)N1CCOCC1)c1cccc(Br)c1 -3.44%
COc1ccc(F)c(-c2nc(CN3CCC(c4ccccc4)CC3)c(C)o2)c1 -8.87%
Cc1ccc2oc(C(=O)N3CCN(C)C[C@@H]3C(C)C)c(C)c2c1 -21.1%

inhibition, active:
N#Cc1c(N2CCCCC2)nc(N)c2c(N)nc(SCC(=O)O)cc12 65.6%
